Laboratory results taken from PubChem BioAssay AID1117319 (Southern Research Institute, 2015).
Among all 260,000 compounds or so, about 1,500 (0.58%) were called active. About 5% were inconclusive and are not listed. A selection follows. Results with a measured potency or affinity are listed apart. Values without a mark were called inactive.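 How the source made its calls: active means inhibition above a set limit at one or more doses, reproduced on every date tested; inconclusive means results disagree between test dates, or hit never tested in dose response; inactive means the rest.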

target: Virion infectivity factor (Human immunodeficiency virus type 1 group M subtype B (isolate BH10)) + Virion infectivity factor (Human immunodeficiency virus type 1 group M subtype B (isolate BRU/LAI)) + Virion infectivity factor (Human immunodeficiency virus type 1 group M subtype B (isolate PCV12)) + Virion infectivity factor (Human immunodeficiency virus type 1 group M subtype B (isolate HXB2)) + DNA dC->dU-editing enzyme APOBEC-3G (Homo sapiens) (UniProt P69720+P69721+P69722+P69723+Q9HC16); test: HIV-1 Vif–A3G interaction blockers – biochemical, TR-FRET, GST-Vif 1-94, biotin-A3G peptide, dose response retest, primary screen (AID 1117319); details: TR-FRET GST-Vif / biotin-A3G peptide binding; hits give high values;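 further: Vif residues 1-94 fused to GST binding biotinylated APOBEC3G peptide 110-148; 0% = full assay without inhibitor and 100% = GST in place of GST-Vif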

In order of falling inhibition:
1. O=C(O)c1cccc(S(=O)(=O)Nc2ccccc2Cl)c1  65.8%
2. COC(=O)c1ccc(Cn2nnc3ccccc32)cc1  26.1%
3. Cc1c(C)c(C)c(CN2CCSCC2)c(C)c1C  21.2%
4. CCN(C(=O)CN1CCN(c2ccc(OC)cc2)CC1)c1c(N)n(Cc2ccccc2)c(=O)[nH]c1=O  20.7%
5. CC(=O)c1ccc(N2CCN(CC(=O)N(CC(C)C)c3c(N)n(CC(C)C)c(=O)[nH]c3=O)CC2)cc1  19.2%
6. Cc1ccc(C)n1-c1cccc(C(=O)Nc2ccccc2)c1  18.2%
7. Cc1cc(C)cc(NC(=O)CCNS(=O)(=O)c2ccc3c(c2)oc(=O)n3C)c1  17.7%
8. Cc1cc(N)ccc1-n1c(C)ccc1C  15.6%
9. CC(C)CN(C(=O)CN1CCN(c2ccc([N+](=O)[O-])cc2)CC1)c1c(N)n(CC(C)C)c(=O)[nH]c1=O  13.2%
10. CN(C)CCNC(=O)Cn1nc(C(F)F)cc1C1CC1  12.5%
11. O=C(NC1CCCCC1)C12CC3CC(CC(Cl)(C3)C1)C2  9.37%
12. O=[N+]([O-])c1ccccc1S(=O)(=O)NC1CCCCCCC1  8.73%
13. CCOc1ccc(/C=N/NC(=O)CN2CCCCCCC2)cc1  7.01%
14. CCOc1ccc(S(=O)(=O)Nc2cc(OC)ccc2OC)cc1  6.81%
15. COc1ccc(CCN2CC(C(=O)N(C)CCn3nc(C)cc3C)CCC2=O)cc1 (centres undefined)  6.02%
16. O=[N+]([O-])c1ccccc1S(=O)(=O)Nc1ncccn1  5.53%
17. Cc1ccc(NC(=O)CCNS(=O)(=O)c2cc(Br)cnc2N)cc1Cl  5.11%
18. COc1ccc(O)c(CN2CC3CCC(CC3)C2)c1  4.35%
19. COc1ccc(N2CCN(C(=O)COC(=O)CNC(=O)c3ccccc3)CC2)cc1  3.12%
20. CCCCOc1ccc(S(=O)(=O)Nc2cc(OC)ccc2OC)cc1  1.88%
21. Cc1ccccc1C(=O)O/N=C1\CCS(=O)(=O)c2sccc21  1.21%
22. CC(=O)c1ccc(NC(=O)Cn2nc(C)cc2C)cc1  1.14%
23. Cc1ccc(-c2ccccc2)n1-c1cccc(C(=O)O)c1  0.87%
24. COc1ccc(NC(=O)NNC(=O)c2ccc(Cl)cc2Cl)cc1OC  0.67%
25. Cc1cc(C(C)(C)C)oc1C(=O)N(CC(=O)NC1CCCC1)Cc1ccc(F)cc1  0.27%
26. CCc1ccc(C(=O)O)cc1  0.16%
27. CC1CCCN(C(=O)NC(=O)c2ccc(Cl)cc2)C1 (centres undefined)  -0.86%
28. Cc1cc(C)n(Cc2ccc(C(=O)O)cc2)n1  -1.33%
29. Cc1c(Cl)cccc1NS(=O)(=O)c1ccccc1  -1.9%
30. O=C(Nc1nc2c(ccc3ccccc32)s1)c1cc([N+](=O)[O-])ccc1N1CCOCC1  -2.48%
31. O=C(COC(=O)CCCSc1nc2ccccc2[nH]1)Nc1cccc(F)c1  -3.43%
32. Cc1ccc(C)n1-c1ccc(C(=O)NN)cc1  -3.66%
33. CCOC(=O)C1(Cc2cccc(F)c2)CCN(Cc2ccon2)CC1  -4.55%
34. Cc1ccc(-c2ccccc2)n1-c1ccc(C(=O)O)cc1  -4.6%
35. FC(F)(F)c1cnc(N2CCN(C(=S)NCc3ccccc3)CC2)c(Cl)c1  -5.24%
36. O=C(C1CCCO1)N1CCN(C(=S)NC2CC2)CC1 (centres undefined)  -5.45%
37. CCN(C(=O)COC(=O)c1oc2ccc(OC)cc2c1C)C1CCCCC1  -5.77%
38. CC1(C)NC(=O)N(CC(=O)NNC(=O)c2ccccc2F)C1=O  -5.82%
39. COc1cc2[nH]c3c(=O)n(N)c(=O)[nH]c3c2cc1OC  -6%
40. COc1cccc(NS(=O)(=O)c2ccc3c(c2)NC(=O)CC(=O)N3)c1  -6.3%
41. CCN(C(=O)CN1CCN(c2ccccc2)CC1)c1c(N)n(Cc2ccccc2)c(=O)[nH]c1=O  -6.89%
42. Cc1cc(C)n(CC(=O)NNC(=O)c2ccc(S(C)(=O)=O)cc2)n1  -6.9%
43. CC(=O)Oc1ccccc1C(=O)N1CCN(S(=O)(=O)c2ccc3ccccc3c2)CC1  -7.33%
44. CC1CC(C)(C)NC(=S)N1CCCC(=O)Nc1ccc(Br)cc1 (centres undefined)  -9.53%
45. O=C(C1CCCO1)N1CCC(O)(c2ccccc2)CC1 (centres undefined)  -9.62%
46. O=C(O)c1ccc(NS(=O)(=O)c2ccc3c(c2)C2C=CCC2C(c2ccccc2F)N3)cc1 (centres undefined)  -10%
47. Cc1cc(C(=O)O)ccc1-n1c(C)cc(C=C2C(=O)c3ccccc3C2=O)c1C  -10.7%
48. Cc1ccc(S(=O)(=O)N2C(=O)CCC2C(N)=O)cc1 (centres undefined)  -11.2%
49. Cc1cc(C)cc(NC(=O)CCNS(=O)(=O)c2cc(Br)cnc2N)c1  -18.9%
